Measured values taken from the supplement of paper PMC9948646.

test system: gramicidin D channels in DC22:1PC lipid vesicles (bilayer-modifying potency); experiment: initial Tl+ fluorescence quench rate relative to no-drug control (NormRate, gramicidin monomer-dimer shift) (ratio (fold of control)); higher = stronger bilayer-modifying effect (equilibrium shifted toward conducting dimers), active = 1.5 or more; conditions: 10 µM; lipid concentration 50 µM; temperature: 25 °C
Experimental: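 Stopped-flow fluorescence quench assay: ANTS-loaded DC22:1PC large unilamellar vesicles doped with gramicidin D (1:2000), 50 µM lipid, equilibrated 10 min with 10 µM drug (0.1% DMSO), mixed with Tl+ quench buffer at 25°C. Initial quench rate (Tl+ influx) was fitted with a modified stretched exponential and normalised to the no-drug control rate (NormRate); duplicates from two independent LUV preparations (triplicates for 7 drugs).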

Initial Tl+ fluorescence quench rate, active:
CS(=O)(=O)N1CCC(CCn2nc(Cc3cccc4ccccc34)c3c(N)ncnc32)CC1 1.95
Cc1cc(C)c2cc(C(=O)NC3CCCCCCC3)[nH]c2c1 1.78
CC1=NN(c2nc3ccccc3s2)C(=O)[C@@H]1Cc1cccc2ccccc12 2.18
Nc1nc2ccc(-c3cncc(Oc4ccc(F)cc4)c3)cc2[nH]1 1.85
O=C(NC1CC1)c1ccc(N2CCOc3ccc(Cl)cc32)s1 3.52
CC(C)(C)CN1C(=O)C(c2ccccc2)(c2ccccc2)N=C1N 2.96
CCOc1ccc(-c2nc(NC(=O)CS(=O)(=O)c3ccccc3)sc2C)cc1 3.58
COc1ccc(C2=NN(C3CCCCCC3)C(=O)C2(C)C)cc1OCCCCOc1ccc(-c2nn[nH]n2)cc1 9.05
COc1ccc(C2=NN(C3CCCCCC3)C(=O)C2(C)C)cc1OCc1ccccn1 1.8
[H]/N=C(\Nc1ccc(Cl)cc1)Nc1nc(C)cc(NCCc2ccccc2)n1 3.21
Nc1ccc2ncnc(Nc3ccc(OCc4cccc(F)c4)c(Cl)c3)c2c1 2.58
c1ccc(Oc2ccc(-c3cc(N4CCOCC4)[nH]n3)cc2)cc1 2.4
O=C(c1ccc(NCCO)cc1)[C@H]1C[C@H]1c1ccc(Cl)cc1 3.55
Cc1cnc(N2CCN[C@@H](Cc3ccccc3)C2)nc1Oc1ccc(-n2ccnc2)cc1 1.72

Initial Tl+ fluorescence quench rate, inactive:
CC(C)(C)c1ccc(N[C@@H]2CCCC[C@H]2NC(=O)c2ccco2)cc1 1.36
COc1ccc(-c2nn(C(C)C)c3ncnc(N)c23)cc1OC 1.01
COc1cccc(OCC(=O)c2ccc(Br)cc2)c1 1.06
C[C@H]1COc2c(N3CCN(C)CC3)c(F)cc3c(=O)c(C(=O)O)cn1c23 1.04
CO[C@H]1/C=C/O[C@@]2(C)Oc3c(C)c(O)c4c(O)c(/c(=C/NN5CCN(C)CC5)c(O)c4c3C2=O)=N\C(=O)/C(C)=C\C=C/[C@H](C)[C@H](O)[C@@H](C)[C@@H](O)[C@@H](C)[C@H](OC(C)=O)[C@@H]1C 1.34
Cc1cc(C(=O)Nc2ccc(-c3ccccc3)cc2)no1 1.11
Cc1cnc(CCNC(=O)c2cc(-c3ccc(Cl)cc3)cs2)[nH]1 1.34
Cc1cc(C)n2nc(C(=O)Nc3cc(C(F)(F)F)ccc3N3CCOCC3)nc2n1 1.17
CCc1ccc([C@@H](NCc2nc(N)nc(N(C)C)n2)C(C)C)cc1 1.08
FC(F)(F)c1nnc2ccc(Cl)nn12 1.02
FC(F)(F)c1cnc(Sc2nnc(-c3ccncc3)o2)c(Cl)c1 1.23
O=C(C1CCN(c2cc(-n3cccc3)ncn2)CC1)N1CCc2ccccc2C1 1.45
O=C(C1CCN(c2nnnn2-c2ccccc2)CC1)N1CCc2ccccc2C1 1.23
CCc1ccccc1-n1c(C)cn2c3c(=O)n([C@@H](C(=O)OC)C(C)C)c(=O)n(C)c3nc12 1.2
C[C@@]1(COc2ccc(N3CCC(Oc4ccc(OC(F)(F)F)cc4)CC3)cc2)Cn2cc([N+](=O)[O-])nc2O1 1.1
CS(=O)(=O)Cc1nc2ccccc2oc1=O 1.08
N#Cc1ccc(-c2ccc(OCC(N)=O)cc2)cc1 1.06
CCCn1c(CNc2ccccc2O)nc2ccccc21 1.05
COC(=O)c1c(NC(=O)c2cc3ccccc3oc2=O)sc2c1CCN(Cc1ccccc1)C2 1.04
CC[P](CC)(CC)=[Au][S][C@H]1O[C@@H](COC(C)=O)[C@H](OC(C)=O)[C@@H](OC(C)=O)[C@@H]1OC(C)=O 1.07
CNc1cc(C)nc([C@@H]2CN(C(=O)c3n[nH]c4ccccc34)CCO2)c1 1.11
Cc1cc(NCC(C)C)c2n[nH]c(-c3ccccc3)c2n1 1.11
COc1ccc(CN2CCOc3ccc([C@@](C)(O)CN(C)C)cc3C2)cc1C 1.2
O=C(NC1CC1)c1ccc(N2CCC(Cc3ccccc3)CC2)nc1 1.43
